# Article PMC10726135, “HNF4α isoforms regulate the circadian balance between carbohydrate and lipid metabolism in the liver”
# Over roughly 18,000 sequences, “log2 normalized intensity” has its median near 0.36; the highest 2% begin near 7.3. Only a selection was taken, and the highest values are over-represented in it overall.
# Biological target: T1, HNF4alpha8 (COS-7 nuclear extract) (Homo sapiens, UniProt P41235-5 1-452)
# T1 sequence: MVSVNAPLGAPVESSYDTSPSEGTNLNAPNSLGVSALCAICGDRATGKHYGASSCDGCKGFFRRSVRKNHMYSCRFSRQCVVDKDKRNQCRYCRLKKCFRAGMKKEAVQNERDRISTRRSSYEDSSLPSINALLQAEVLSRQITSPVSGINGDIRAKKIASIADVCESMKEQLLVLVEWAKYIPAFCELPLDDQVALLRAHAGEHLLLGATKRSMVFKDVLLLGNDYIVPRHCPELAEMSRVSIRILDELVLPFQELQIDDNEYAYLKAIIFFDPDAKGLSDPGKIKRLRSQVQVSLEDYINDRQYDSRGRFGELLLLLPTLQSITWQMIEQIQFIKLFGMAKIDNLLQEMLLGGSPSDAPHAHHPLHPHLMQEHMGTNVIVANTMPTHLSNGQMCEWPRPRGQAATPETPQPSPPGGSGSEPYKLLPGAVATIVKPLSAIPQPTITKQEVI
# Test: protein-binding microarray; COS-7 nuclear extract on double-stranded Agilent 4x180k PBM; binding buffer, salt, pH and temperature not given in the material; high values mean tight binding
# Details: chain copies: 2; label: 3' end of strand 1 on the slide; dsDNA, one strand shown
# Method in brief: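 The binding signal is Agilent software's gProcessedSignal after background correction and normalization. Arrays were a custom Agilent SurePrint G3 4x180k design of double-stranded ~60-nt oligonucleotides with ~44,000 test sequences in quadruplicate, probed with nuclear extracts of COS-7 cells transiently expressing a human HNF4α isoform. Scans were made at 2-µm resolution on an Agilent G2565CA scanner.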
row,Sequence,binding signal
1,GAAACATCCACATGTGGGTCCAAAGAACATGCCTAGGGAGATTAGAGTATCGGTCGA,3.82 log2 normalized intensity
2,CCAATTATTGCGAGTTTAGGAGGGTTCCTGGCCTAGGGAGATTAGAGTATCGGTCGA,-0.0269 log2 normalized intensity
3,CCTTTTTGGAATGTGTTTGCATGACTCATAGCCTAGGGAGATTAGAGTATCGGTCGA,1.5 log2 normalized intensity
4,CCATTTTGGACTTTGACCTCCAAAATTATAGCCTAGGGAGATTAGAGTATCGGTCGA,10.9 log2 normalized intensity
5,TGGGCCAAAGGTCATACCTGTCTAGGTGGAGCCTAGGGAGATTAGAGTATCGGTCGA,4.74 log2 normalized intensity
6,TCAGATGAGACTTTGGACTTTTGAACTAAGGCCTAGGGAGATTAGAGTATCGGTCGA,7.23 log2 normalized intensity
7,CAGAGACAATGTGAGCAGGTGTGTGGCATCGCCTAGGGAGATTAGAGTATCGGTCGA,0.13 log2 normalized intensity
8,CCAAAGTCCAAAGTCCAGTCTTATCTGAGAGCCTAGGGAGATTAGAGTATCGGTCGA,7.93 log2 normalized intensity
9,ACTACTAACCGAAAGTCTGACCCTTGACCAGCCTAGGGAGATTAGAGTATCGGTCGA,7.2 log2 normalized intensity
10,AGGGGTTACTAGTGAGTTGGACTTTGGACCGCCTAGGGAGATTAGAGTATCGGTCGA,11.6 log2 normalized intensity
11,CCCCACCCCCACTGCCTGACCCCAAGTAATGCCTAGGGAGATTAGAGTATCGGTCGA,7.09 log2 normalized intensity
12,CACCTTTGGATCCAGCTCCTGATGTTTGGTGCCTAGGGAGATTAGAGTATCGGTCGA,2.43 log2 normalized intensity
13,GTCTTATCTACCTGGCTTGTTTGCAAAGCAGCCTAGGGAGATTAGAGTATCGGTCGA,0.749 log2 normalized intensity
14,ACCTGGAACTGAAAGAGACCTTTGACATCAGCCTAGGGAGATTAGAGTATCGGTCGA,5.23 log2 normalized intensity
15,AACACTATCTTCTTTCAGTGTTGACCTTTGGCCTAGGGAGATTAGAGTATCGGTCGA,7.46 log2 normalized intensity
16,CTCCACTTGGGTATCAGATAGTCCAATGTCGCCTAGGGAGATTAGAGTATCGGTCGA,2.52 log2 normalized intensity
17,CCTCTTTGAGTCTGGTGTTCTCTTGGCCAAGCCTAGGGAGATTAGAGTATCGGTCGA,1.63 log2 normalized intensity
18,GGCAAGATTTTGTCCTGAGTTATTGGAAGAGCCTAGGGAGATTAGAGTATCGGTCGA,0.282 log2 normalized intensity
19,TACCCCTGTGGTTGACCTTTAGTCTCTAGCGCCTAGGGAGATTAGAGTATCGGTCGA,7.47 log2 normalized intensity
20,AGCAATTCAAATTCTTTGCCATGACCTTTGGCCTAGGGAGATTAGAGTATCGGTCGA,6.24 log2 normalized intensity
21,GGTTGGCACGCTTAGGGAACAAAGGTCAGTGCCTAGGGAGATTAGAGTATCGGTCGA,7.22 log2 normalized intensity
22,TCCTCTCTCCCACAAGGGCAGCCCTGTTTAGCCTAGGGAGATTAGAGTATCGGTCGA,-0.515 log2 normalized intensity

row,Sequence,binding signal
1,GAGAAGTGAACTTTGCCCTCTCTTTCTGGAGCCTAGGGAGATTAGAGTATCGGTCGA,8.26 log2 normalized intensity
2,ACCCCTGAATAGGTCTTGGAATGTGACGGCGCCTAGGGAGATTAGAGTATCGGTCGA,1.5 log2 normalized intensity
3,AGCAGATGGCCAGCCTTTGGACTTTGAACTGCCTAGGGAGATTAGAGTATCGGTCGA,11.2 log2 normalized intensity
4,AATGGAGTTTGGTTTAAAGTTCAAGTCATAGCCTAGGGAGATTAGAGTATCGGTCGA,2.74 log2 normalized intensity
5,CTAGGAAACTGACCTTTGCTCATGACTATTGCCTAGGGAGATTAGAGTATCGGTCGA,6.61 log2 normalized intensity
6,TAATTCTTCTTTGAAAGTTTGGTGGACTTTGCCTAGGGAGATTAGAGTATCGGTCGA,6.91 log2 normalized intensity
7,AGAGTGAGCAGCACTTTTGGAGTTTGACCTGCCTAGGGAGATTAGAGTATCGGTCGA,8.51 log2 normalized intensity
8,GGGTAACTGACCTTGTTGCCCACCCCCCAAGCCTAGGGAGATTAGAGTATCGGTCGA,5.8 log2 normalized intensity
9,GGAATGAGCAGGAACCTTGTGGTGGTGAAAGCCTAGGGAGATTAGAGTATCGGTCGA,0.216 log2 normalized intensity
10,ATTCCTAAGTTCCAAAGGCCATCCACATTCGCCTAGGGAGATTAGAGTATCGGTCGA,2.4 log2 normalized intensity
11,GCTTACAACTCTAAGGGGGAAAGTCCACGTGCCTAGGGAGATTAGAGTATCGGTCGA,4.61 log2 normalized intensity
12,TCACCTGCTCATTGACCCTTAGGCCAAGGCGCCTAGGGAGATTAGAGTATCGGTCGA,3.1 log2 normalized intensity
13,CGCATTTCTGCTTCTTCTCATTCTTGGAATGCCTAGGGAGATTAGAGTATCGGTCGA,1.49 log2 normalized intensity
14,CTGTACCCTATGCACCCCACAGTGCTGTTTGCCTAGGGAGATTAGAGTATCGGTCGA,1.71 log2 normalized intensity
15,GGTTGCACTCTGGTGCCCTCTGAGTGTTTGGCCTAGGGAGATTAGAGTATCGGTCGA,2.54 log2 normalized intensity
16,GTGTTTAATGTTTTCATTCTGATTTGCACAGCCTAGGGAGATTAGAGTATCGGTCGA,0.934 log2 normalized intensity
17,GAGGCTCAGACCTGACCTTTGGATTCCCAGGCCTAGGGAGATTAGAGTATCGGTCGA,7.11 log2 normalized intensity
18,GGTTAAAATTTATCTATTGGGTACAATGTTGCCTAGGGAGATTAGAGTATCGGTCGA,2.37 log2 normalized intensity
19,GCCACCCTCCTCTCTGGGTCAAAGGTCATCGCCTAGGGAGATTAGAGTATCGGTCGA,10.2 log2 normalized intensity
20,CAGTTGACCTTTGAACACCACAAGTTTGAAGCCTAGGGAGATTAGAGTATCGGTCGA,6.74 log2 normalized intensity
21,TGACCTTTGCTCCAGTTCCCAATAATTTCCGCCTAGGGAGATTAGAGTATCGGTCGA,5.13 log2 normalized intensity
22,CACAGTGTAGAAGGCAAGGGTCAAGATGTCGCCTAGGGAGATTAGAGTATCGGTCGA,2.31 log2 normalized intensity

row,Sequence,binding signal
1,AAAGGCCTTTGAAGCTTGAAGGAGTATATGGCCTAGGGAGATTAGAGTATCGGTCGA,0.256 log2 normalized intensity
2,CCTTTGAGGAGGCCTTTCCTGACCCCTCCTGCCTAGGGAGATTAGAGTATCGGTCGA,4.78 log2 normalized intensity
3,ACCAACCTGTCCAAAGGTCATCTGTCACTCGCCTAGGGAGATTAGAGTATCGGTCGA,6.36 log2 normalized intensity
4,TATGCTTTTATTTAACTTCTGGGGGCAAGGGCCTAGGGAGATTAGAGTATCGGTCGA,2 log2 normalized intensity
5,GTCAAGTAGAGACCTGTCTTCCTGGTGACCGCCTAGGGAGATTAGAGTATCGGTCGA,2.25 log2 normalized intensity
6,CCCTTCCTGCTTCCAGGCTTGTACCTTGACGCCTAGGGAGATTAGAGTATCGGTCGA,3.23 log2 normalized intensity
7,GTTCAATGCTTCAGTGAGCCTTGACCTTCAGCCTAGGGAGATTAGAGTATCGGTCGA,4.83 log2 normalized intensity
8,CACAGAGCAAAGGTCATGCATAGAAGTATGGCCTAGGGAGATTAGAGTATCGGTCGA,4.43 log2 normalized intensity
9,GGTACTGGAAACTGGGCAAGGTCCATTACGGCCTAGGGAGATTAGAGTATCGGTCGA,3.56 log2 normalized intensity
10,GGTGTAAGCTCTGGAGTCCAAAGGTCAGCAGCCTAGGGAGATTAGAGTATCGGTCGA,8.69 log2 normalized intensity
11,AGATTCTTTCTTCCTTTTGAAAAAGTGAGTGCCTAGGGAGATTAGAGTATCGGTCGA,0.567 log2 normalized intensity
12,GCTGACCTTTGGTCTAAACCTACTTAGATCGCCTAGGGAGATTAGAGTATCGGTCGA,4.73 log2 normalized intensity
13,TCTTAGGAAAGAACAGGTCAAAGGTCAGTTGCCTAGGGAGATTAGAGTATCGGTCGA,9.61 log2 normalized intensity
14,CAGCTGTCGTGTGAATAGCACTGACCAGCTGCCTAGGGAGATTAGAGTATCGGTCGA,0.27 log2 normalized intensity
15,GGGGCCCCATCGACCTTTGCTCCCGACTCTGCCTAGGGAGATTAGAGTATCGGTCGA,8.88 log2 normalized intensity
16,ACCCCTCCACTGGACAGCAGCTACATAAGGGCCTAGGGAGATTAGAGTATCGGTCGA,1.83 log2 normalized intensity
17,GCCACCCATCAGTGGACTTTGACCTTGTTTGCCTAGGGAGATTAGAGTATCGGTCGA,10.8 log2 normalized intensity
18,TTCAGGCAGGAATGCTGAACAATTGATTTAGCCTAGGGAGATTAGAGTATCGGTCGA,-0.858 log2 normalized intensity
19,ATGCTAAAGTCTACATTCTAGATGACCCCTGCCTAGGGAGATTAGAGTATCGGTCGA,6.17 log2 normalized intensity
20,GTTGGGCAGAAGGTGTTTCAGATGGACCAAGCCTAGGGAGATTAGAGTATCGGTCGA,1.98 log2 normalized intensity
21,TGTGGTAATAAGTTGGTGGACGCTGGGGAAGCCTAGGGAGATTAGAGTATCGGTCGA,0.488 log2 normalized intensity
22,GGAGAGAGTTTGGCCCCAGTTCCCATGGACGCCTAGGGAGATTAGAGTATCGGTCGA,1.45 log2 normalized intensity

row,Sequence,binding signal
1,ATGGTGTTTGCTTTGTGAAGGCTTATCTGCGCCTAGGGAGATTAGAGTATCGGTCGA,0.591 log2 normalized intensity
2,ATTGTGAAACGTTTGAATTCTTGCCTATCCGCCTAGGGAGATTAGAGTATCGGTCGA,-0.841 log2 normalized intensity
3,CTTTGTAGCACTTTGGACCTCCACTTTGGAGCCTAGGGAGATTAGAGTATCGGTCGA,3.36 log2 normalized intensity
4,TGATTACCCTTATCTTATCTCCTGCTAAATGCCTAGGGAGATTAGAGTATCGGTCGA,-0.759 log2 normalized intensity
5,AAGGCATGGGACCTTTGCCCTTCTTGTTAAGCCTAGGGAGATTAGAGTATCGGTCGA,5.47 log2 normalized intensity
6,GTAAGCACAAAGTACAGCTTTTTGTTTGTGGCCTAGGGAGATTAGAGTATCGGTCGA,2.02 log2 normalized intensity
7,GTGACTTGAAAGGGACTTAGAATCGAATTGGCCTAGGGAGATTAGAGTATCGGTCGA,-0.0805 log2 normalized intensity
8,GACCTTTATATGTCCACCTTATCTAATGCCGCCTAGGGAGATTAGAGTATCGGTCGA,2.22 log2 normalized intensity
9,GTCTTACTGATGGGCAAAGTTTTCAAGAATGCCTAGGGAGATTAGAGTATCGGTCGA,1.24 log2 normalized intensity
10,GGGAGGAGGGCAACCTTTGAACTGGGTCTTGCCTAGGGAGATTAGAGTATCGGTCGA,4.84 log2 normalized intensity
11,TAGGAGACTGTCTTAGGAAAGAACAGGTCAGCCTAGGGAGATTAGAGTATCGGTCGA,0.841 log2 normalized intensity
12,AGCATATTTGGCCACATCCTGTCTCCTTTAGCCTAGGGAGATTAGAGTATCGGTCGA,1.11 log2 normalized intensity
13,TTTTAAGGTCTGGCATTCTTTTTGACCTTTGCCTAGGGAGATTAGAGTATCGGTCGA,8.23 log2 normalized intensity
14,GGTCAAAGTACATCCCCTAAAACATCAAATGCCTAGGGAGATTAGAGTATCGGTCGA,3.45 log2 normalized intensity
15,CCATGACCTTTGTACTAATGATTTGTAAATGCCTAGGGAGATTAGAGTATCGGTCGA,6.03 log2 normalized intensity
16,AGATAGTGACGGAGGTGACCTTTGGTTGTCGCCTAGGGAGATTAGAGTATCGGTCGA,6.24 log2 normalized intensity
17,ATTGGGTCCACACATTCCTAGACCTTTGACGCCTAGGGAGATTAGAGTATCGGTCGA,3.87 log2 normalized intensity
18,TTCCTGGCCTCTCTGCAAATTTGCCTTGTCGCCTAGGGAGATTAGAGTATCGGTCGA,0.448 log2 normalized intensity
19,AAAAACACCTGGTTCCTTGCAAGATAAGGGGCCTAGGGAGATTAGAGTATCGGTCGA,-0.239 log2 normalized intensity
